± gives the standard deviation of the averaged measurements.
test system: MDA-MB-231; experiment: cell viability relative to vehicle unstimulated control (fraction); higher = more viable cells; details: pre-treatment time: 18 h then 24 h IFNg/TNF
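Further: viability of the cells left after supernatant collection, read with Deep Blue dye added for 4 h, as absorbance at 570 nm minus 600 nm.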

SMILES	cell viability
CC(=O)O[C@@]12C[C@@H](C)[C@@]3(O)[C@@H](C=C(CO)C[C@]4(O)C(=O)C(C)=C[C@@H]34)[C@@H]1C2(C)C [Prostratin] (compound dose: 10 uM)	1.31 ± 0.36
COc1ccc2c(c1O)-c1c(O)c(OC)cc3c1[C@H](C2)N(C)CC3 [Corytuberine] (compound dose: 10 uM)	0.829 ± 0.025
CC(=O)O[C@H]1C[C@H](O[C@H]2[C@@H](O)C[C@H](O[C@H]3[C@@H](O)C[C@H](O[C@H]4CC[C@@]5(C)[C@H](CC[C@@H]6[C@@H]5C[C@@H](O)[C@]5(C)[C@@H](C7=CC(=O)OC7)CC[C@]65O)C4)O[C@@H]3C)O[C@@H]2C)O[C@H](C)[C@H]1O[C@@H]1O[C@H](CO)[C@@H](O)[C@H](O)[C@H]1O [Lanatoside C] (compound dose: 10 uM)	0.607 ± 0.021
O=C(O)c1ccc(=O)[nH]c1 [6-hydroxynicotinic acid] (compound dose: 10 uM)	0.951 ± 0.036
CCCCCCCCCCCCCC(=O)O[C@@H]1[C@@H](C)[C@@]2(O)[C@@H](C=C(CO)C[C@]3(O)C(=O)C(C)=C[C@@H]23)[C@@H]2C(C)(C)[C@]12OC(C)=O [12-O-tetradecanoyl phorbol-13-acetate] (compound dose: 10 uM)	1.06 ± 0.043
C=C1CC[C@H]2[C@@H](/C=C(\C)C(=O)[C@@]3(OC(C)=O)C[C@H](C)[C@H](OC(=O)c4ccccc4)[C@@H]3[C@H]1OC(C)=O)C2(C)C [5,15-Diacetyl-3-benzoyllathyrol] (compound dose: 10 uM)	1.031 ± 0.01
